Source: PubChem BioAssay (National Center for Advancing Translational Sciences (NCATS))
DRD3 antagonist: qHTS of D3 Dopamine Receptor Antagonist: qHTS. D3R cells, DiscoveRx beta-arrestin luminescence, antagonist mode; hits give low values. max response, negative = inhibition, %. AID 652054, 2013. D(3) dopamine receptor (Homo sapiens), P35462. 360,000 compounds, 2.5% hits; in the data active means max response below about -50%; inconclusive means no clear call, values can overlap the other calls
Target sequence (P35462 whole entry, looked up): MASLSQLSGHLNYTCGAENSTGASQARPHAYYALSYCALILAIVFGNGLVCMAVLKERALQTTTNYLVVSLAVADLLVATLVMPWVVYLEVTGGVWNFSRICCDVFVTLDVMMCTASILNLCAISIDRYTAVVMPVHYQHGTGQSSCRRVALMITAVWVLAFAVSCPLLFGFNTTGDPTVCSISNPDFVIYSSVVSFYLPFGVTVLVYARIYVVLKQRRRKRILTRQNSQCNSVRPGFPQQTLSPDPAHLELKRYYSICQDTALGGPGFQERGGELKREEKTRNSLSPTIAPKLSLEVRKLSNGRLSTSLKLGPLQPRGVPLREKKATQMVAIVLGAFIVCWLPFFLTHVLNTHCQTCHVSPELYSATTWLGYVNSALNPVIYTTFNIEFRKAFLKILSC
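Cells plated overnight at 1500 cells/well, then exposed to library compounds with dopamine controls for 90 minutes at 37 degrees C. DiscoveRx reagent added for 30–60 minutes at room temperature; luminescence read, quantitative HTS format.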
D3 ag: qHTS of D3 Dopamine Receptor Agonist: qHTS. D(3) dopamine receptor (Homo sapiens), P35462. D3R DiscoveRx beta-arrestin cells, luminescence, 90 min. max activation, %. 410,000 compounds, 0.58% hits. AID 652048, 2013; in the data active means max activation above about 30%
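Cells at 1500/well, incubated overnight, then treated with pinned compounds (dopamine as control) for 90 min at 37 degrees C. DiscoveRx reagent added for 30 - 60 minutes at room temperature; luminescence read.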
RGS4 inh: Inhibitors of Regulator of G Protein Signaling (RGS) 4: qHTS; Regulator of G-protein signaling 4 (Homo sapiens), P49798; Transcreener GDP fluorescence polarization, RGS4-accelerated GTP hydrolysis; Potency, µM (series often up to 114 µM), most hits filed as inhibitors; 390,000 compounds, 0.039% hits; AID 504845, 2011; active means well fitted inhibition curve with a large enough effect; inconclusive means small, poorly fitted or top-dose-only effect; inactive means no such curve, though single readings can be large or run the other way; further: nearly all actives have a fitted effect of over 75% in size
Target sequence (P49798 whole entry, looked up): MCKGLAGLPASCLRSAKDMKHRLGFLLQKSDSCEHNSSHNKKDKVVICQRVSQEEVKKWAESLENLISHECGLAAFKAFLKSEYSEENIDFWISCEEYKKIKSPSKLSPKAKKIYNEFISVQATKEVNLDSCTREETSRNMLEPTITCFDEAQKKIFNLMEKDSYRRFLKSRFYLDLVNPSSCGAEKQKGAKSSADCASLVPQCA
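MLSMR compounds (23 nl, pin-transferred) preincubated 10 min at room temperature with a 500nM (2x) first reagent, then RGS4 at 900nM (2x) plus Transcreener GDP mix added; fluorescence polarization (620/688 nm) read before and after 90 min at 30 °C.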
uPA surface inh: qHTS for Inhibitors of Cell Surface uPA Generation | Potency, µM (top dose mostly 38.3 µM), usual class: inhibitors | 330,000 compounds, 0.31% hits | AID 540303, 2011 | cell surface uPA generation assay, qHTS; active means well fitted inhibition curve with a large enough effect; inconclusive means small, poorly fitted or top-dose-only effect; inactive means no such curve, though single readings can be large or run the other way; tested in mouse RAW 264.7 cells; further: nearly all actives have a fitted effect of over 55% in size
Of the large screens only hits and unclear results are named; the others gave an inactive call; ! = repeats disagree. Compounds with a hit are over-represented: about 3.1% of the library has one in this group of screens.

c1cc2ccc3cccc4ccc(c1)c2c34	none (no result: DRD3 antagonist, RGS4 inh, uPA surface inh)
Cn1nc(-c2ccccc2)nc2c(=O)n(C)c(=O)nc1-2	none (no result: DRD3 antagonist, D3 ag, uPA surface inh)
COc1ccc(Cl)cc1C(=O)C1CCCN(Cc2cnc(C)s2)C1 (configuration not stated)	DRD3 antagonist -55.8
O=c1c2ccccc2[se]n1-c1ccccc1	RGS4 inh 0.67µM, uPA surface inh inconclusive
COc1cc2[nH]c(C(=O)N3CCC4(CC3)OCCO4)cc2c(OC)c1OC	DRD3 antagonist -84
O=C1C(=O)c2ccccc2-c2ccccc21	DRD3 antagonist -67.2, RGS4 inh inconclusive, uPA surface inh inconclusive
Cc1ccsc1C(=O)C1CCCN(Cc2ccn[nH]2)C1 (configuration not stated)	DRD3 antagonist -62.2
O=[N+]([O-])c1ccc(Cl)c([N+](=O)[O-])c1	uPA surface inh 1.26µM
C[C@H]1O[C@@H](O[C@H]2[C@@H](O)C[C@H](O[C@H]3[C@@H](O)C[C@H](O[C@H]4CC[C@]5(C)C6CC[C@]7(C)[C@@H](C8=CC(=O)OC8)CC[C@]7(O)C6CC[C@@H]5C4)O[C@@H]3C)O[C@@H]2C)C[C@H](O)[C@@H]1O (some centres not stated)	none (no result: DRD3 antagonist, D3 ag, uPA surface inh)
COc1ccc(CCNC(C)CCc2ccc(OC)cc2)cc1 (configuration not stated)	DRD3 antagonist -52.0
Clc1ccc2c(c1)C(OC1CN3CCC1CC3)c1ccccc1CS2 (configuration not stated)	uPA surface inh inconclusive
CCCN1CCO[C@@H]2c3cc(O)ccc3OC[C@H]21	D3 ag 146, RGS4 inh inconclusive
OC1(c2ccc(F)cc2)CC2CCC(C1)N2Cc1nnnn1C1CCCC1 (configuration not stated)	DRD3 antagonist -110
CCCSc1cc(OC)c(CCN)cc1OC	none (no result: DRD3 antagonist, RGS4 inh, uPA surface inh)
O=C1C(=O)c2cccc3cccc1c23	DRD3 antagonist -58.7
CN1CCc2cc(O)cc3c2C1Cc1ccc(O)c(O)c1-3 (configuration not stated)	none (no result: DRD3 antagonist, D3 ag, uPA surface inh)
CC(Cc1ccccc1Sc1ccccc1)N(C)C (configuration not stated)	DRD3 antagonist -64
COc1ccc(C(CNC(=O)Cc2ccc(Cl)c(Cl)c2)N(C)C)cc1 (configuration not stated)	none (no result: uPA surface inh)
O=C1CC2OCC=C3CN4CC[C@]56c7ccccc7N1[C@H]5[C@H]2C3C[C@H]46 (some centres not stated)	none (no result: DRD3 antagonist, D3 ag, uPA surface inh)
Cc1ccc(OCC(=O)N2CCN(Cc3ccc(F)cc3)CC2)cc1	none (no result: DRD3 antagonist, uPA surface inh)
CC(C)N(C(=O)CCl)c1ccccc1	uPA surface inh 6.3µM
CC(=Nc1c(C)n(C)n(-c2ccccc2)c1=O)c1c(O)n(Cc2ccccc2)c(=O)[nH]c1=O	DRD3 antagonist -50.7
CC(C)[C@@]1(NC(=O)[C@@H]2C[C@H]3c4cccc5[nH]cc(c45)C[C@@H]3N(C)C2)O[C@@]2(O)[C@H]3CCCN3C(=O)[C@H](Cc3ccccc3)N2C1=O	none (no result: DRD3 antagonist, D3 ag, uPA surface inh)
COCCN=c1scc(-c2cccs2)n1/N=C/c1ccc(O)c(O)c1O	D3 ag 90, uPA surface inh inconclusive
C=CCN1CCC2(C)c3cc(O)ccc3C[C@H]1[C@H]2C	none (no result: DRD3 antagonist, D3 ag, uPA surface inh)
CCC(=O)O[C@]1(c2ccccc2)CCN(C)C[C@H]1C	none (no result: DRD3 antagonist, RGS4 inh, uPA surface inh)
COc1ccc(Nc2nc(N)nc(CCl)n2)cc1	uPA surface inh 2.5µM
C=C1[C@@H](C)[C@H]2[C@H](Cc3ccccc3)NC(=O)[C@]23OC(=O)/C=C/[C@H](O)CCC[C@@H](C)C/C=C/[C@H]3[C@@H]1O	D3 ag 78, uPA surface inh inconclusive
CC(Cc1ccccc1Sc1ccc(O)cc1)N(C)C (configuration not stated)	DRD3 antagonist -52
Oc1ccc2ccccc2c1CN1CC=C(c2ccccc2)CC1	DRD3 antagonist inconclusive
[Cl-].[Cl-].[Hg+2]	none (no result: DRD3 antagonist, RGS4 inh, uPA surface inh)
O=C(NC(O)C(Cl)(Cl)Cl)NC(O)C(Cl)(Cl)Cl (configuration not stated)	D3 ag 77 (no result: DRD3 antagonist, RGS4 inh, uPA surface inh)
CC(C)CCNC(=O)c1c(N)n(Cc2ccc3c(c2)OCO3)c2nc3ccccc3nc12	D3 ag 35 (no result: uPA surface inh)
Cc1cccc(N2C(=O)NC(=O)/C(=C\C=C\c3ccco3)C2=O)c1	RGS4 inh inconclusive, uPA surface inh 10µM
Nc1c(Cl)c(Cl)c(Cl)c(Cl)c1Cl	none (no result: DRD3 antagonist, RGS4 inh, uPA surface inh)
CN1[C@H]2CC[C@@H]1[C@@H](C(=O)O)[C@@H](OC(=O)c1ccccc1)C2	none (no result: DRD3 antagonist, RGS4 inh, uPA surface inh)
COc1ccc2c3c1O[C@H]1[C@@H](O)C=C[C@H]4[C@@H](C2)NCC[C@@]341	none (no result: DRD3 antagonist, RGS4 inh, uPA surface inh)
CC(C)Oc1cccc(NC(=O)c2ccccc2C(F)(F)F)c1	none (no result: DRD3 antagonist, RGS4 inh, uPA surface inh)
CC(=O)N1CCC(N2CCCC(C(=O)c3cccc(Cl)c3)C2)CC1 (configuration not stated)	D3 ag 129
CC(=O)O[C@H]1C[C@H](O[C@H]2[C@@H](O)C[C@H](O[C@H]3[C@@H](O)C[C@H](OC4CC[C@@]5(C)[C@H](CC[C@@H]6[C@@H]5CC[C@]5(C)[C@@H](C7=CC(=O)OC7)CC[C@]65O)C4)O[C@@H]3C)O[C@@H]2C)O[C@H](C)[C@H]1O[C@@H]1O[C@H](CO)[C@@H](O)[C@H](O)[C@H]1O (some centres not stated)	none (no result: DRD3 antagonist, RGS4 inh, uPA surface inh)
CN1C[C@H](C(=O)NC2(C)OC3(O)[C@@H]4CCCN4C(=O)[C@H](Cc4ccccc4)N3C2=O)CC2c3cccc4[nH]cc(c34)C[C@H]21 (some centres not stated)	DRD3 antagonist -57
COc1ccc([C@@]2(C(C)C)ON(c3ccccc3C(F)(F)F)C2=O)cc1	uPA surface inh inconclusive
CN1CCN(c2ccc(N)cc2Cl)CC1	DRD3 antagonist -60, RGS4 inh inconclusive
CC(C)(c1ccc(OCC2CO2)cc1)c1ccc(OCC2CO2)cc1 (configuration not stated)	none (no result: DRD3 antagonist, D3 ag, uPA surface inh)
COc1ccc(C(CNC(=O)Cc2ccc(Cl)c(Cl)c2)N2CCCCC2)cc1 (configuration not stated)	DRD3 antagonist -66.8
COc1cc(CC(C)N)cc2c1OCO2 (configuration not stated)	none (no result: DRD3 antagonist, RGS4 inh, uPA surface inh)
CN1CCN(CCOC2c3ccccc3CSc3ccc(Cl)cc32)CC1 (configuration not stated)	DRD3 antagonist -90
CC(C)Cc1nc(N2CCNCC2)c(C#N)c2c1CCC2	DRD3 antagonist inconclusive
COc1ccc(OC)c([C@@H](O)[C@H](C)N)c1	none (no result: DRD3 antagonist, RGS4 inh, uPA surface inh)
O=C(C1CCC(=O)N1C1CCCC1)N1CCC2(CC1)OCCO2 (configuration not stated)	none (no result: uPA surface inh)
COc1ccc(CN2CC=C(c3ccc(F)cc3)CC2)cc1Br	DRD3 antagonist -68
CN(C)C(Cc1ccccc1)C(=O)c1ccccc1 (configuration not stated)	none
COc1ccc(C(=O)C2CCCN(Cc3ccc(C)s3)C2)c(OC)c1 (configuration not stated)	DRD3 antagonist -68.9, RGS4 inh inconclusive
O=[N+]([O-])c1ccccc1CN1CC=C(c2ccc(F)cc2)CC1	DRD3 antagonist -68.2
